The test in a line: chemical genetic growth profiling, strain panel (AID 1159580).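 Further: tested at 20 µM; growth read once vehicle control cultures reached saturation at 30 °C; 1 = growth at the plate median or of vehicle wells.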 The settings on record: S. cerevisiae deletion strains, growth OD.
[1] abbreviates: locus YHR030C, strain SLT2, stronger effect = lower value.
[2] abbreviates: locus YAL013W, strain DEP1, stronger effect = lower value.
[3] abbreviates: locus YDR150W, strain NUM1, stronger effect = lower value.
The mark [4] stands for this setting: locus YGR078C, strain PAC10, stronger effect = lower value.
Setting [5] is: locus YJR075W, strain HOC1, stronger effect = lower value.
The mark [6] stands for this setting: locus YNL153C, strain GIM3, stronger effect = lower value.
Where [7] appears, read: locus YNL322C, strain KRE1, stronger effect = lower value.
Setting [8] is: locus YPL055C, strain LGE1, stronger effect = lower value.

The campaign covered roughly 5,500 compounds. About 2,000 (36%) were called active. About 18% were inconclusive and are not listed. The list shows a part of the results. Values without a mark were called inactive. No stated cut-off is given here; in the data, active means normalized growth mostly below about 0.91 (no sharp cut-off); inconclusive means no clear call, values can overlap the other calls; inactive means mostly above about 0.92.

As to `COc1ccc(C(C)=O)c(OC)c1`, the normalized growth under setting [1] was 0.954; the normalized growth (locus YHR079C, strain IRE1, stronger effect = lower value) is 0.952; the normalized growth (locus YJL095W, strain BCK1, stronger effect = lower value) was 0.965; the normalized growth (locus YJR066W, strain TOR1, stronger effect = lower value) is 0.953; the normalized growth (locus YLR113W, strain HOG1, stronger effect = lower value) is 0.948; the normalized growth (locus YNL183C, strain NPR1, stronger effect = lower value) is 0.895. For the same compound, the normalized growth is, setting by setting: (locus YOR231W, strain MKK1, stronger effect = lower value) 0.934; (locus YPL256C, strain CLN2, stronger effect = lower value) 0.909.
Take `COc1cc(C(O)C(=O)O)ccc1O` (configuration not stated): the normalized growth was 0.996 under setting [2]; 0.984 (locus YAL040C, strain CLN3, stronger effect = lower value); 0.994 (locus YCL061C, strain MRC1 (second series), stronger effect = lower value); 0.994 under setting [3]; 1.01 (locus YDR363W, strain ESC2, stronger effect = lower value); 1.03 (locus YER002W, strain NOP16, stronger effect = lower value). The normalized growth under setting [4] is 1; the normalized growth under setting [5] is 0.991; the normalized growth (locus YMR307W, strain GAS1, stronger effect = lower value) was 0.989; the normalized growth (locus YNL128W, strain TEP1, stronger effect = lower value) was 0.986; the normalized growth under setting [6] is 1.01; the normalized growth (locus YNL175C, strain NOP13, stronger effect = lower value) is 0.992. The normalized growth by setting is: (locus YNL197C, strain WHI3, stronger effect = lower value) 1.01; (locus YNL224C, strain SQS1, stronger effect = lower value) 1.02; under setting [7], 0.998; (locus YOR083W, strain WHI5 (second series), stronger effect = lower value) 1.01; under setting [8], 1.01.
With `COc1ccc(OC)c(C(=O)c2cc(OC)c(OC)c(OC)c2)c1`, the normalized growth runs as follows: under setting [2], 0.999; (locus YBR229C, strain ROT2, stronger effect = lower value) 1.02; (locus YDL101C, strain DUN1, stronger effect = lower value) 1; under setting [3], 1.01; (locus YEL061C, strain CIN8, stronger effect = lower value) 1.05; under setting [4], 1. The normalized growth was 0.93 under setting [1]; 1.06 (locus YHR087W, strain rtc3, stronger effect = lower value); 1.01 (locus YJL187C, strain SWE1, stronger effect = lower value); 1.02 (locus YJR043C, strain POL32, stronger effect = lower value); 1.03 under setting [5]; 1.03 (locus YKL190W, strain CNB1, stronger effect = lower value). The normalized growth was 0.753 (active) (locus YLR039C, strain RIC1, stronger effect = lower value); 1.01 (locus YLR058C, strain SHM2 (second series), stronger effect = lower value); 0.999 (locus YLR085C, strain ARP6, stronger effect = lower value); 0.69 (active) (locus YLR262C, strain YPT6, stronger effect = lower value); 0.982 (locus YML094W, strain GIM5, stronger effect = lower value); 1.01 (locus YMR219W, strain ESC1, stronger effect = lower value). Moreover, the normalized growth by setting is: (locus YMR263W, strain SAP30, stronger effect = lower value) 1.01; under setting [6], 1.01; (locus YNL298W, strain CLA4 (second series), stronger effect = lower value) 1.01; under setting [7], 0.995; (locus YNR030W, strain Alg12, stronger effect = lower value) 1.01; (locus YOL006C, strain TOP1, stronger effect = lower value) 0.973. For the same compound, the normalized growth under setting [8] is 1.01; the normalized growth (locus YPL241C, strain CIN2, stronger effect = lower value) is 0.986; the normalized growth (locus YPR135W, strain CTF4, stronger effect = lower value) is 1.06.

(Values after PubChem BioAssay AID1159580 (chemical genetic matrix, 2015).)
